According to publication PMC10668032, “Altered binding affinity of SIX1-Q177R correlates with enhanced WNT5A and WNT pathway effector expression in Wilms tumor”:
In all, about 33,000 sequences were measured (“e-score”: median about -0.05, highest 2% from about 0.38 on). Many of the other results were omitted from the sample, so the highest values are more common in it than they were.

target: T1, SIX1-Q177R homeodomain (human, UniProt Q15475 108-198, Q177R); test: universal protein binding microarray; Universal all-10-mer PBM (8x60K, AMADID 030236), 300 nM GST-tagged protein, Alexa Fluor 488 anti-GST; buffer, salt, pH and temperature not stated (as in Berger); high values mean tight binding; settings: protein: ivt; tags: N-terminal GST; dsDNA, one strand shown
T1 sequence: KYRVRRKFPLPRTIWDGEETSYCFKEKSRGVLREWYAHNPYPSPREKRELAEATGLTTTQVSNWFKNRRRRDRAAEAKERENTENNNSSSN
Summary of the method: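 After in vitro transcription/translation, GST-tagged homeodomains were quantified against a recombinant GST standard curve by anti-GST western blot. They were then placed in duplicate at 300 nM final concentration on universal 'all 10-mer' protein binding microarrays of 8×60K format.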

Sequence | binding signal
CACTGAGA | 0.202 ± 0.0113 E-score
CGGGGTTA | 0.22 ± 0.0181 E-score
AGGGTGGG | 0.176 ± 0.00829 E-score
ACACTGGT | 0.4256 ± 0.00135 E-score
GTGGACAC | 0.419 ± 0.0259 E-score
GGGATCCA | 0.211 ± 0.0194 E-score
ACCTCCCA | 0.191 ± 0.00743 E-score
AGTGTAGC | 0.3944 ± 0.000672 E-score
AATTTACA | 0.182 ± 0.0161 E-score
AACACGTT | 0.272 ± 0.0421 E-score
ATTCCGTG | 0.2 ± 0.0598 E-score
CACTTGCA | 0.173 ± 0.0121 E-score
ACCTCTAC | 0.151 ± 0.00402 E-score
CACCTGAA | 0.2354 ± 0.0017 E-score
CCCGCGTA | 0.154 ± 0.0151 E-score
ACGACTCC | 0.309 ± 0.0346 E-score
CCGGTTAC | 0.1852 ± 0.000205 E-score
GACGTGTA | 0.368 ± 0.0248 E-score
AGGTGCGG | 0.187 ± 0.0153 E-score
CACACCGA | 0.405 ± 0.0194 E-score
GGTGACAC | 0.4718 ± 0.00406 E-score
CACTAGCA | 0.163 ± 0.00431 E-score

Sequence | binding signal
CAACACCG | 0.46689 ± 0.000212 E-score
ACGCCGGG | 0.16 ± 0.00711 E-score
GTGATACA | 0.172 ± 0.0198 E-score
CACACTAG | 0.25 ± 0.0068 E-score
ATACCCGC | 0.266 ± 0.0158 E-score
CCAGTAAC | 0.161 ± 0.0301 E-score
CTTCTACA | 0.161 ± 0.0182 E-score
CCGTGCAC | 0.198 ± 0.0196 E-score
AGTGTAGA | 0.369 ± 0.0196 E-score
AACACTAG | 0.357 ± 0.0233 E-score
GCTGTGTA | 0.223 ± 0.0192 E-score
CCACTACA | 0.298 ± 0.0151 E-score
AGTCAGAG | 0.156 ± 0.0606 E-score
ACACGCAC | 0.4052 ± 0.00394 E-score
ACTGGTGC | 0.297 ± 0.00607 E-score
CAGCGGGG | 0.194 ± 0.00852 E-score
CGAGTACC | 0.168 ± 0.00651 E-score
CACCAAGC | 0.26 ± 0.0355 E-score
ACCGAACC | 0.197 ± 0.00959 E-score
AGAGACAC | 0.411 ± 0.00648 E-score
CGCAAACA | 0.181 ± 0.0196 E-score
